Compounds with a hit are over-represented: about 5.7% of the library has one in this group of screens.
hcDAF12 agonist = H. contortus DAF-12 nuclear receptor activators, primary screen, cell-based, luminescence, HEK293, lit1-tk-luc reporter. HEK293 hcDAF-12 lit1-tk-luc reporter; 0% DMSO, 100% Δ7-dafachronic acid. activation, % at 6.8 µM. actives 1.4% (n = 370,000). AID 652067, 2013;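 active = activation above the mean of all tested compounds plus 3 SD, cut at about 5.5% in these data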;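 note: 100% = response to 3 µM Δ7-dafachronic acid high control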
ssDAF12 agonist = S. stercoralis DAF-12 nuclear receptor activators, primary screen, cell-based, luminescence, HEK293, GRIP1 co-expression, lit1-tk-luc. HEK293 ssDAF-12/GRIP1 lit1-tk-luc reporter; % of 3 µM dafachronic acid response. activation, % at 6.8 µM. AID 652126, 2013. Nuclear hormone receptor DAF-12 (Strongyloides stercoralis). actives 1% (n = 370,000);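 active = activation above the mean over all tested compounds plus 3 SD, cut at about 0.9% in these data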;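 note: 0% = DMSO-only wells and 100% = 3 µM delta7-dafachronic acid wells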
DAX1 inh-1 = DAX1 (NR0B1) inhibitors on StAR promoter, primary screen, cell-based, luminescence, SF-1 (NR5A1), full-length DAX-1; HEK293T StAR-luciferase reporter, SF-1/DAX-1 repression relief; inhibition, % at 6.8 µM; actives 1.1% (n = 370,000);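 active = inhibition above the mean over all tested compounds plus 3 SD, cut at about 3.6% in these data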;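 note: 0% = DAX-1 cells with DMSO and 100% = cells lacking DAX-1 with DMSO; higher inhibition means more luminescence from relief of DAX-1 repression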
hgDAF-12 ag = H. glycines DAF-12 receptor agonists, primary screen, cell-based, luminescence, HEK293, GAL4 fusion, UAS-luciferase. AID 687014, 2013. actives 1.8% (n = 370,000). activation, % at 6.8 µM. HEK293 GAL4-hgDAF12 UAS-luciferase reporter, agonist luminescence; normalized to butyrate control. Nuclear hormone receptor DAF-12 (Heterodera glycines), GAL4 fusion;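 active = activation above a cutoff set at the mean of all screened compounds plus 3 SD, cut at about 10% in these data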;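 note: 0% = DMSO wells and 100% = sodium butyrate wells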
DAX1 inh-2 = DAX1 (NR0B1) inhibitors, primary screen, cell-based, HEK293, Gal4-DAX1, luciferase luminescence | Nuclear receptor subfamily 0 group B member 1 (Homo sapiens), P51843 | inhibition, % at 6.75 µM | HEK293 Gal4-DAX1 luciferase reporter | actives 0.99% (n = 340,000);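 active = inhibition above the mean over all tested compounds plus 3 SD, cut at about 4.2% in these data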;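 note: 0% = DAX1-transfected cells with DMSO and 100% = empty-vector control cells with DMSO; inhibition shows as a rise in luminescence from relieved DAX1 repression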
Target sequence (P51843 207-470 limits assumed): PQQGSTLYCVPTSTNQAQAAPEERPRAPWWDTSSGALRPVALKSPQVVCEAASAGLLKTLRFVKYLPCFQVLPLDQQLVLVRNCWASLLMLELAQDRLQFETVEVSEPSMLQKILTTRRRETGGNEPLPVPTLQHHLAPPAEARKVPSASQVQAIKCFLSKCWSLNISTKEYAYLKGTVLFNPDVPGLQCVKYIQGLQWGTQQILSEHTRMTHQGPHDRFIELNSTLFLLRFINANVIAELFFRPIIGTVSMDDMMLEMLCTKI
AHR act = AHR activators, primary screen, cell-based, luminescence, luciferase reporter, human; Aryl hydrocarbon receptor (Homo sapiens), P35869; AHR-responsive luciferase reporter cells; activation, % at 5 µM; actives 2.5% (n = 320,000); AID 2796, 2010; in the data active = activation above about 47%;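 note: 0% = vehicle wells and 100% = reference agonist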
DAX1 inh confirm = DAX1 (NR0B1) inhibitors relieving SF-1 repression, confirmation, cell-based, luminescence, HEK293T, full-length DAX-1, SF-1 activated StAR promoter. inhibition, % at 6.8 µM. HEK293T StAR-promoter luciferase reporter, SF-1/DAX-1 repression. actives 87% (n = 2,400). AID 652134, 2013. shares compounds with DAX1 inh-1;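 active = inhibition above the average of every tested compound plus 3 SD, cut at about 3.8% in these data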;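 note: 0% = DAX-1 cells with DMSO and 100% = no DAX-1 control cells with DMSO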
SF1 AF2mut Luc = StAR reporter signal changes without DAX1, counter-screen for DAX1 inhibitor project, cell-based, luminescence, AF-2 mutant SF-1, transactivation | HEK293 StAR-luciferase, SF-1 AF2 mutant | actives 78% (n = 2,400) | inhibition, % at 6.8 µM | shares compounds with DAX1 inh-1;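 active = inhibition above the mean of all tested compounds plus 3 SD, cut at about 3% in these data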;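 note: 0% = DAX-1 transfected cells with DMSO and 100% = cells without DAX-1 with DMSO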
LXR ag = LXR agonists, Gal4 luciferase reporter, confirmation, counter-screen for hcDAF-12 agonist project, cell-based, luminescence, HEK293, H. contortus campaign. HEK293 Gal4-LXR tk-luc reporter, 24 h; normalized: DMSO 0%, positive control 100%. activation, % at 6.8 µM. 3,400 tested, under 10 active. shares compounds with hcDAF12 agonist;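 active = mean percent activation of the reporter above a cutoff set as the average over tested compounds plus their standard deviation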
hcDAF12 ag = H. contortus DAF-12 receptor agonists, confirmation, cell-based, luminescence, HEK293, lit1-tk-luc, triplicate; HEK293 hcDAF-12 lit1-tk-luc reporter; % of Δ7-dafachronic acid response; AID 743032, 2013; actives 61% (n = 3,400); activation, % at 6.8 µM; shares compounds with hcDAF12 agonist;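 active = mean activation across triplicate tests above the threshold derived from the earlier primary screen, cut at about 5.5% in these data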;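 note: 0% = DMSO only wells and 100% = 3 µM Δ7-dafachronic acid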
hgDAF12 ag = H. glycines DAF-12 receptor agonists, confirmation, cell-based, luminescence, HEK293, GAL4-LBD fusion; shares compounds with hgDAF-12 ag; activation, % at 6.8 µM; HEK293 GAL4-hgDAF12 luciferase reporter, agonist mode; percent of butyrate response; AID 743050, 2013; actives 80% (n = 3,300);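 active = mean activation over triplicate wells above the hit cutoff derived from the earlier primary screen, cut at about 11% in these data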;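 note: 0% = DMSO low control and 100% = 2 mM sodium butyrate high control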
LXR ag 2 = LXR agonists, Gal4 luciferase reporter, confirmation, counter-screen for hgDAF-12 agonist project, cell-based, luminescence, HEK293, H. glycines campaign; shares compounds with hgDAF-12 ag; 24 h; activation, % at 6.8 µM; 3,300 tested, under 10 active; AID 743051, 2013;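 active = mean activation of the triplicate above a set limit carried over from the primary screen, none filed active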
* marks the source's active call; other numbers are inactive results; . = not tested or not shown.

SMILES	hcDAF12 agonist	ssDAF12 agonist	DAX1 inh-1	hgDAF-12 ag	DAX1 inh-2	AHR act	DAX1 inh confirm	SF1 AF2mut Luc	LXR ag	hcDAF12 ag	hgDAF12 ag	LXR ag 2
NC(=O)c1ccccc1N/C=C/C(=O)c1ccccc1	5	0	5.8*	13*	2	7	12*	5.4*	.	.	16*	1
COc1cc(SC)ccc1C(=O)Nc1nccs1	12*	1.3*	4.7*	17*	-1	52*	15*	5.6*	2	14*	17*	1
Cc1ccc2nc(-c3cccc(N)c3)oc2c1	6.4*	0	5.4*	15*	0	17	15*	6.8*	.	.	16*	1
COc1ccc2c(C)cc(N3CCOCC3)nc2c1	1	-1	0	1	0	5	.	.	.	.	.	.
COc1ccccc1-c1cc(C(=O)N2CCc3ccccc3C2)c2ccccc2n1	.	.	.	.	.	18	.	.	.	.	.	.
COCCCN=Cc1c(C)[nH]n(-c2ccc(Br)c(C)c2)c1=O	7.6*	1	7.0*	18*	0	14	16*	5.2*	2	11*	10	1
Cc1ccc2oc(=O)n(CCOc3ccccc3)c2c1	0	-1	0	-1	-1	20	.	.	.	.	.	.
CN(c1ccc(O)cc1)c1nc(-c2ccccc2)cs1	8.8*	0	5.0*	20*	2	8	12*	6.0*	2	6.2*	.	.
Oc1ccccc1-c1cc(-c2ccc3c(c2)OCCO3)n[nH]1	8.9*	1.0*	5.9*	13*	1	7	6.0*	2	2	12*	24*	1
COc1ccc(C(=O)Nc2ccc(S(=O)(=O)Nc3nccnc3OC)cc2)cc1OC	-2	-1	1	-1	2	-1	.	.	.	.	.	.

From PubChem
